Results filed as inconclusive are left out. Unmarked numbers belong to inactive results. The source made the active and inactive calls. Calls follow the shape of the dose curve; as a rule, active = well fitted cell-killing curve with a large enough effect in the repeat runs; inconclusive = weak or mixed curves, or effect the other way; inactive = flat fitted curve, though single readings scatter.
experiment: Human pregnane X receptor (PXR) small molecule agonists, qHTS cell viability counter screen (AID 1346977); settings: PXR-Luc HepG2 viability, CellTiter-Fluor, 24 h; series mostly up to 92.4 µM; activity change, negative = cytotoxicity: at the top concentration; also: nearly all actives have a fitted effect of over 50% in size
Excerpt: U.S. Tox21 Program National Center for Advancing Translational Sciences [NCATS] NIH Chemical Genomics Center [NCGC] U.S. Environmental Protection Agency [EPA] National Institutes of Environmental Health Sciences [NIEHS] National Toxicology Program [NTP] U.S. Food and Drug Administration [FDA] Tox21 Assay Overview: The human pregnane X receptor (hPXR) regulates the expression of several drug metabolizing enzymes and induction of these proteins is a major mechanism for developing drug resistance in cancer. One such key enzyme catalyzing the drug metabolism is cytochrome P450 3A4 (CYP3A4). Changes in CYP3A4 expression affect drug metabolism, thereby reducing the therapeutic efficacy and altering toxicological response to a drug and which finally causes adverse drug interaction. To screen Tox21 libraries for compounds that activate hPXR-mediated CYP3A4 gene expression, PXR-Luc HepG2 cells were used. Also cytotoxicity of the compounds was tested in parallel by measuring the cell viability using CellTiter-Fluor assay system in the same wells.
Tox21 Assay Protocol Summary: PXR-Luc HepG2 cells were dispensed at 2,000 per well in 5uL of assay medium containing 5% charcoal-stripped FBS into white solid bottom 1536-well plates (Corning Life Sciences, Corning, NY) using a Multidrop Combi (Thermo Scientific, Waltham, MA) dispenser. The assay plates were incubated at 37 C and 5% CO2 for 5hr, and then 23nL of compounds dissolved in DMSO and positive control were transferred using a Pintool station (Wako, San Diego, CA). The assay plates were incubated at 37C and 5% CO2 for 24hr. For cytotoxicity read, after 23hr incubation at 37C, 1uL CellTiter-Fluor reagent (Promega Corporation, Madison, WI) was added to each well of the assay plates using Flying Reagent Dispenser (FRD, Aurora Discovery, San Diego, CA). After 1hr incubation at 37C and 5% CO2, the fluorescence signal was quantified using a ViewLux plate reader (PerkinElmer, Shelton, CT).
% is scaled to controls: 0 for no effect and ±100 for the full control effect; potency is read from the fitted curve at half-maximal effect.

SMILES | activity change, negative = cytotoxicity | Potency
CC(C)C(O)C(C)(C)CO (stereo not given) | -0.793% | –
CN=C(N)NC(=O)Nc1c(C)cccc1C | 6.58% [at 42.5 µM] | –
O=C(O)CCCc1c[nH]c2ccccc12 | 39.2% | –
COc1cc(C(C)=O)ccc1OCCCN1CCC(c2noc3cc(F)ccc23)CC1 | -29.9% [at 42.5 µM] | –
CN(C)CC/C=C1\c2ccccc2Sc2ccc(Cl)cc21 | – | 29.8 µM (active)
Nc1ccc(F)cc1 | 2.44% | –
CC(C)OC(=O)c1ccccc1C(=O)OC(C)C | 8.84% | –
CCC(Cl)CC(Cl)C(Cl)C(Cl)C(Cl)C(C)Cl (stereo not given) | -5.6% [at 19 µM] | –
CCCCCCCC/C=C/C(=O)O | 0.568% [at 42.5 µM] | –
CC(CN(CCN(CC(C)OCCO)CC(C)OCCO)CC(C)OCCO)OCCO (stereo not given) | -4.99% | –
CCNc1nc(N)nc(Cl)n1 | 10.5% | –
CC(C)(C)C1(CCc2ccc(Cl)cc2)CO1 (stereo not given) | 9.59% | –
O=S(=O)(O)CO | 1.22% | –
CCC1CCC(CCC(=O)O)C1 (stereo not given) | 11.5% | –
CC(C)(C)C(O)/C=C/c1ccc2c(c1)OCO2 (stereo not given) | 0.462% [at 42.5 µM] | –
Nc1ccc(NC(=O)c2ccc(N)cc2)cc1 | 1.17% | –
BrC(Br)C(Br)Br | 7.81% | –
N[C@@H](Cc1cc(I)c(O)c(I)c1)C(=O)O | 5.2% [at 42.5 µM] | –
CCCCCCCCCCCCCCCCCC(=O)OCC(CC)CCCC (stereo not given) | -0.984% | –
Nc1cccc2c(N)cccc12 | – | 5.45 µM (active)

SMILES | activity change, negative = cytotoxicity | Potency
CC(C)C(=O)OCCOc1ccccc1 | 4.92% | –
CCN(CC)C(=O)N1CCN(C)CC1 | 5.71% [at 42.5 µM] | –
Oc1ccc2c(c1)Cc1ccccc1-2 | -3.17% | –
Cc1cccc2sc(N)nc12 | -2.27% | –
C=Cc1ccc(OC(C)=O)cc1 | 14.6% | –
CC(CO)(CO)C(=O)O | 5.34% | –
CC1CCCO1 (stereo not given) | -11.3% | –
COc1ccc(-c2cc(C(F)F)nn2-c2ccc(S(N)(=O)=O)cc2)cc1F | 0.314% [at 42.5 µM] | –
CC(C)(C)S | 12.2% | –
COC1CCC=CO1 (stereo not given) | 4.76% | –
CC1CCCC(=O)C1=O (stereo not given) | -4.17% | –
COc1ccc2nc(S(=O)Cc3ncc(C)c(OC)c3C)[nH]c2c1 (stereo not given) | -10.2% [at 42.5 µM] | –
FC(F)(F)C(F)(F)C(F)(F)C(F)(F)CCI | 1.51% [at 42.5 µM] | –
CCOC(=O)N1CCC(Nc2ccc(Cl)cc2N)CC1 | -9.12% [at 42.5 µM] | –
CC(C)(O)c1coc(S(=O)(=O)NC(=O)Nc2c3c(cc4c2CCC4)CCC3)c1 | 13.8% | –
O=c1[nH]c2cc(C(F)(F)F)c(N3CCOCC3)cc2n(CP(=O)(O)O)c1=O | 14.1% [at 42.5 µM] | –
CC(C)c1ccc(C(=O)N=C(N)N)cc1S(C)(=O)=O | -0.734% [at 42.5 µM] | –
CC(C)COC(=O)COc1cc(Cl)c(Cl)cc1Cl | 6.82% | –
c1ccc(CNc2ncnc3c2ncn3C2CCCCO2)cc1 (stereo not given) | 0.563% | –
COc1ccc(CCN(C)CCCN2CCc3cc(OC)c(OC)cc3CC2=O)cc1OC | -9.58% [at 42.5 µM] | –

From PubChem BioAssay (Tox21)
